Reference: PubChem BioAssay AID1852 (Sanford-Burnham Center for Chemical Genomics, 2009)
In all, about 2,500 compounds went through this assay and about 1,100 (44%) were called active. The set was probably picked from earlier hits. Some of the results follow. A number with no mark means an inactive call.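 The calls were made as follows: active = inhibition above 50% at 4 µM in the single-point screen; inactive = inhibition of 50% or less.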

Experiment: blockers of TNF-a NF-kB luciferase induction – cell-based, HEK293T NF-kB-Luc, luminescence, selectivity assay for NOD1/NOD2 signaling inhibitor project, primary screen (AID 1852)
Conditions: TNF-a induced, 14 h, at 4 µM, hits give high values

| SMILES | inhibition |
| --- | --- |
| CSc1nc2ccc(NS(=O)(=O)c3ccc4c(c3)OCCO4)cc2s1 | 100% (active) |
| CCS(=O)(=O)c1ccc2oc(SCC(=O)NC3CCCC(C)C3C)nc2c1 (configuration not stated) | 15.3% |
| Cc1ccc(S(=O)(=O)c2ncccc2[N+](=O)[O-])cc1 | 52.6% (active) |
| O=C(Nc1ccc(C(F)(F)F)cc1)C1CCN(S(=O)(=O)c2ccc(N3CCCC3=O)cc2)CC1 | 63.7% (active) |
| O=C(NC1CCCCC1)c1sc(=S)n2c1[nH]c(=O)c1ccccc12 | 85.3% (active) |
| COc1ccc(S(=O)(=O)n2ccc(C(C)Oc3ccc(-c4ccccc4)c(F)c3)n2)cc1 (configuration not stated) | 20.1% |
| COCCn1c(=S)[nH]c2cc(C(=O)N3CCCC(C)C3)ccc2c1=O (configuration not stated) | 94.8% (active) |
| CCOC(=O)C1CCN(c2ncnc3c2cnn3-c2ccc(Cl)cc2)CC1 | 36.4% |
| C=CCNC(=S)N/N=C(\C)c1ccccn1 | 111% (active) |
| O=C(Nc1nc2c(F)cc(F)cc2s1)c1ccc([N+](=O)[O-])o1 | -4% |
| CCOc1ccc(CCn2c(-c3ccco3)nc3ccccc3c2=O)cc1OCC | -36.6% |
| CCOC(=O)c1sc2nc(CSc3ccccc3)[nH]c(=O)c2c1C | -7.9% |
| O=C1/C(=C\c2cccnc2)CN(Cc2ccccc2)C/C1=C\c1cccnc1 | 107% (active) |
| CC(=O)N1c2ccc(S(=O)(=O)N3CCC(C(=O)Nc4cccc(C)n4)CC3)cc2CC1C (configuration not stated) | 40.5% |
| O=C(c1ccc(-c2ccccc2)cc1)N1CCN(c2ccccn2)CC1 | 18.3% |
| CN1CCN(c2ccc(C(CC(N)=O)NC(=O)c3ccccc3)cc2[N+](=O)[O-])CC1 (configuration not stated) | 10.7% |
| COc1ccc(C)cc1NC(=O)CSc1ccc(-c2ccco2)nn1 | -4.4% |
| COc1ccc(-c2cc(=O)oc3c(C)c(O)ccc23)cc1 | 91.8% (active) |
| Cc1ccccc1OCc1nc2ccccc2c(=O)n1/N=C/c1cn[nH]c1-c1ccc(Br)cc1 | 3.5% |
| COc1ccc(/C=N/NC(=O)c2ccc(Br)o2)cc1Cn1cc([N+](=O)[O-])cn1 | -16% |
| C/C(=N\Nc1nc2ccccc2[nH]1)c1ccccn1 | 101% (active) |
| COC(=O)N1C(=O)[C@@](Cc2ccccc2)(c2ccccc2)N1C(=O)OC | 59.8% (active) |
| CCN1/C(=C/c2ccc3cc(C)ccc3[n+]2CC)Sc2cc(C)ccc21 | 48.9% |
| CCc1ccccc1OCC(=O)Nc1nc(-c2cccnc2)cs1 | 15.7% |
| C/C(=N\NC(=O)c1cc(-c2cccs2)nc2ccccc12)c1ccccn1 | 106% (active) |
| CCCCCCCCCn1c2c(c(=N)c3c1CCC3)CCC2 | 74.8% (active) |
| Cc1cccc(Nc2ncnc3onc(-c4cccc(Cl)c4)c23)c1C | 15.5% |
